Inconclusive results are not listed. Active and inactive are the calls of the source. Unless noted, calls follow the shape of the dose curve; as a rule, active = well fitted curve in the direction sought with a large enough effect; inconclusive = small, poorly fitted or top-dose-only effect, or another doubt; inactive = no such curve, though single readings can be large; an effect the other way counts as inactive or inconclusive.
Columns and labels:
[1] = target: Voltage-gated inwardly rectifying potassium channel KCNH2 (Homo sapiens) (UniProt Q12809); assay: qHTS Assay for Small Molecule Inhibitors of the Human hERG Channel Activity (AID 588834);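 also: top concentration of the series differs between compounds; % is scaled to controls: 0 for no effect and ±100 for the full control effect; lower thallium flux fluorescence means stronger hERG block; nearly all actives have a fitted effect of over 50% in size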
Summary of the method: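 Thallium serves as surrogate for K+ influx through BacMam-delivered hERG in U2OS cells. Compounds are added for about 10 minutes after dye loading; stimulation buffer then starts flux, monitored kinetically on FDSS.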

[2] = S16 Schwann cell viability assay (CellTiter-Glo assay) (AID 624031);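 also: cellular ATP luminescence as a viability measure; plate controls were DMSO-treated cells for no effect and cell-free wells for full effect; nearly all actives have a fitted effect of over 70% in size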
Summary of the method: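 Native S16 rat Schwann cells, 500-750 cells/well in DMEM with 10% FBS, dosed with compound after overnight culture and incubated 24h at 37 degree Celsius/5% CO2. Viability by CellTiter-Glo luminescence; % activity normalized to no-cell wells and DMSO-treated cells.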

[3] = S16 Schwann cell PMP22 intronic element firefly luciferase assay (AID 624032);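 also: plate controls were DMSO for no effect and PTC124 positive control mean for full effect; nearly all actives have a fitted effect of over 30% in size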
Summary of the method: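 Rat S16 Schwann cells stably carrying firefly luciferase driven by a PMP22 intronic element, in 10% FBS, treated 24 h at 37 C. ONE-Glo luminescence normalized to PTC124 control and DMSO (0%); curves classed by r2, magnitude and activity.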

[4] = S16 Schwann cell PMP22 intronic element beta-lactamase assay (AID 624044; calls by dose curve;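 also: 0% = DMSO and -100% = potassium clavulanate positive control; nearly all actives have a fitted effect of over 15% in size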); settings: S16 rat Schwann cells, PMP22 element beta-lactamase FRET, 24 h; ratio activity, negative = inhibition: at 38.3 µM (top of the series) unless noted
Summary of the method: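 Beta-lactamase reporter under a PMP22 intronic regulatory element in stable S16 rat Schwann cells; 24 h compound exposure. 460 nm blue signal normalized between DMSO (0%) and potassium clavulanate, with 535 nm FRET tracking viability; curves classed by r2 and response.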

[5] = target: Luciferin 4-monooxygenase (Photinus pyralis) (UniProt P08659); assay: Biochemical firefly luciferase enzyme assay for NPC (AID 624030);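 also: purified P. pyralis luciferase at 10 nM with luciferin and ATP substrate; 0% = DMSO and -100% = full luciferase inhibition by PTC124 control; nearly all actives have a fitted effect of over 70% in size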
Summary of the method: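 Purified P. pyralis luciferase at 10 nM in 50 mM Tris Acetate (final), luminescence read within 5 minutes of enzyme addition to compounds. Activity normalised to PTC124 versus DMSO; concentration-response curves classed by r2, magnitude and activity.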

Chain of Luciferin 4-monooxygenase (Photinus pyralis) (P08659 whole entry, looked up): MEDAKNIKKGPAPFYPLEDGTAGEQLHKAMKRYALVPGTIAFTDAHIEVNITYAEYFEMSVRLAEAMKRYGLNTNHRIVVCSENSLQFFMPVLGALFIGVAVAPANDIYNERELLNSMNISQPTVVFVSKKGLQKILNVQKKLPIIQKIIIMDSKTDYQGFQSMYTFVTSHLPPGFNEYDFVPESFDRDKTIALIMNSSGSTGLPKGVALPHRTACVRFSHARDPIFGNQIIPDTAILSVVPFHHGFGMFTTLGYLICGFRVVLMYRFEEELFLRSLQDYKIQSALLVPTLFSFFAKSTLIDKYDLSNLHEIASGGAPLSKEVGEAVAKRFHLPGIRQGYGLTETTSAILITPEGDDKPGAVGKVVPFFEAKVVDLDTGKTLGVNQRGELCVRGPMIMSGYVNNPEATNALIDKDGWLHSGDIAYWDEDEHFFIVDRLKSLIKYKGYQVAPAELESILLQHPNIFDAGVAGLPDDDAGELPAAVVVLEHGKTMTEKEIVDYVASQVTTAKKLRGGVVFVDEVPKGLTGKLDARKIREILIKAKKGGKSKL
Chain of Voltage-gated inwardly rectifying potassium channel KCNH2 (Homo sapiens) (Q12809 whole entry, looked up): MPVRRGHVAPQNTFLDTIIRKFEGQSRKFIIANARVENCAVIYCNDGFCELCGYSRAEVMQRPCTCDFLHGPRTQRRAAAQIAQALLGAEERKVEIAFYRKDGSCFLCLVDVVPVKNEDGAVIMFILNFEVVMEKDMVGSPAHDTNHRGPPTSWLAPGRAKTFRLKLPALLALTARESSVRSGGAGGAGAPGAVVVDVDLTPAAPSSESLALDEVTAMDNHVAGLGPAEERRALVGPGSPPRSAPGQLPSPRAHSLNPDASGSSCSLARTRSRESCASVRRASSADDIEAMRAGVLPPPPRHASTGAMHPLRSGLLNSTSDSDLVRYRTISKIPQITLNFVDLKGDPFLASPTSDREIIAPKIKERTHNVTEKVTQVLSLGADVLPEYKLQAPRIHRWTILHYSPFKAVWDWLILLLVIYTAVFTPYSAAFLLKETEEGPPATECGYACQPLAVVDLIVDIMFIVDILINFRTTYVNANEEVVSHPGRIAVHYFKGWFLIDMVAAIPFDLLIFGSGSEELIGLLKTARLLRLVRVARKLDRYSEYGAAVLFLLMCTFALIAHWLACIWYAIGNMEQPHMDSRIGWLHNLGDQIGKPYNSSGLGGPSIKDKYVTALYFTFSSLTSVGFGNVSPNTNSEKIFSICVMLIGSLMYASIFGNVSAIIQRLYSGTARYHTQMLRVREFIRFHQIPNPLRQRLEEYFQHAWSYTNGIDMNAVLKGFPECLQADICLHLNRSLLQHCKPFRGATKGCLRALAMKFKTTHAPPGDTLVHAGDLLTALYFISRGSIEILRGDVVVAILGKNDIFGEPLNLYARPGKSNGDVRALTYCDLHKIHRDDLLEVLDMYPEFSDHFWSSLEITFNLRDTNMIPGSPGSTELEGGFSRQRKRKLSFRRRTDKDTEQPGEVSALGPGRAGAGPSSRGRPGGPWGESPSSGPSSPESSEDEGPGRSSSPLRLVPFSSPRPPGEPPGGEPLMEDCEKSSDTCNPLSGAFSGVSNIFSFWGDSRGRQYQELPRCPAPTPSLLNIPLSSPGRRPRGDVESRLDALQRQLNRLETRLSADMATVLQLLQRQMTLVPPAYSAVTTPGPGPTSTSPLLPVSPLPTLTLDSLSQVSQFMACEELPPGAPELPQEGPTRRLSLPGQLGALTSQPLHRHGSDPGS

CC1CCC(NC(=O)N(CCCl)N=O)CC1 (stereo not given)
inactive: Potency [1] | Potency [2] | Potency [3] | ratio activity, negative = inhibition [4] 2.89%

C=CCN1CCCC1CNC(=O)c1cc(S(N)(=O)=O)cc(OC)c1OC (stereo not given)
inactive: Potency [5] | Potency [2] | Potency [3] | ratio activity, negative = inhibition [4] 1.62%

Cc1cccc(Nc2ncccc2C(=O)O)c1C
inactive: Potency [1] | Potency [2] | ratio activity, negative = inhibition [4] 6.34%

O=[N+]([O-])c1c(Cl)cccc1-c1c[nH]cc1Cl
inactive: Potency [5] | Potency [2] | Potency [3] | ratio activity, negative = inhibition [4] -0.605%

CCOC(=O)c1cc(-c2ccccc2)nc2ccc(C)cc12
inactive: Potency [5] | Potency [2]

O=C(O[C@H]1CN2CCC1CC2)N1CCc2ccccc2[C@@H]1c1ccccc1
inactive: Potency [5] | Potency [2]

CC(C)(C)c1ccc2c(S(=O)(=O)O)c(C(C)(C)C)ccc2c1
inactive: Potency [1] | Potency [3] | ratio activity, negative = inhibition [4] -0.38%

CC1CCCCN1CCCOC(=O)c1ccccc1 (stereo not given)
inactive: Potency [5] | Potency [2] | Potency [3]
